# Activity calls are given as the source filed them. The calls were made as follows: active = hit-call score of the fitted dose curve at least 0.9, where 1 is the maximum; inactive = score below 0.9.
# Test: CCTE_Shafer_MEA_acute_interburst_interval_mean: CCTE's Neural Acute Assay for Mean Interburst Interval, Shafer Lab (AID 2284016);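 also: percent change of mean interburst interval versus each well's own pre-dose baseline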
# Procedure: CCTE_Shafer_MEA_acute assay is conducted using Axion Biosystems 48 well microelectrode array (MEA) plates and Maestro recording system. Each well of the MEA plate contains a grid of 16 microelectrodes embedded in the culture surface. Electrically active cells, such as neurons, can be cultured over the electrodes, and electrical activity in these cells can be recorded extracellularly. The spontaneous firing of neurons is captured from each electrode on a microsecond timescale providing both temporally and spatially precise data. […] The CCTE_Shafer_MEA_acute assay uses primary cultures of rat cortical neurons. As these cultures mature over time, neural networks develop functional activity and form cohesive networks in which electrical activity can be highly coordinated. Baseline 40-minute recordings are made on days post-plating 13 or 15, followed by a secondary 40-minute recording after chemical exposure.CCTE_Shafer_MEA_acute_interburst_interval_mean is a component of the CCTE_Shafer_MEA_acute assay. It measures the average time between the start of consecutive single-electrode bursts (temporally-clustered groups of action potential firing) during a recording in a microelectrode array (MEA) using Axion Biosystems Maestro 768 channel amplifier with the AxIS adaptive spike detector. The recordings before and after chemical treatment are used to calculate a percent change in the mean inter-burst interval in each well.Data from the assay component CCTE_Shafer_MEA_acute_interburst_interval_mean was analyzed into 1 assay endpoint. This assay endpoint, CCTE_Shafer_MEA_acute_interburst_interval_mean, was analyzed in the negative analysis fitting direction relative to DMSO as the negative control and baseline of activity. Using a type of functional reporter, gain or loss-of-signal activity can be used to understand electrical activity.
# Spontaneous activity in the cortical cultures was recorded using an Axion Biosystems Maestro 768 channel amplifier and Axion Integrated Studios (AxIS) v1.8 (or later) software. The amplifier recorded from all channels simultaneously (gain = 1200 x; sampling rate = 12.5 kHz/channel): raw signals were filtered with a Butterworth band-pass filter (300-5000 Hz), which filters out slower local field potentials leaving only fast potentials, i.e., "spikes", arising from extracellular currents associated with action potentials (Pine 2006; Wheeler and Nam 2011). On-line spike detection of filtered signals was conducted with the AxIS adaptive spike detector, using a threshold of 8x the root mean squared (rms) noise on each channel. Any electrodes with rms noise levels greater than 5 uV were grounded (e.g., no data were recorded). Once grounded, an electrode was grounded for the duration of the experiment. All recordings were conducted at 37 C. Wells were deemed usable if on the day of the exposure >/= 10 electrodes were active (defined as >/= 5 spikes/min). On DIV 13 or 15, a minimum of three wells from one cortical culture preparation were treated with each compound (0.03-40 uM). Prior to recording baseline activity, each mwMEA plate was placed in the Maestro at 37 C and allowed to sit for 20 min while firing rates stabilized. Baseline activity (40 min) was recorded before the addition of each compound. An additional 40 min of spontaneous activity was recorded in the presence of each compound. Changes in network parameters relative to baseline were assessed following compound treatment.
Compound,outcome,AC50
Cc1ncc([C@@H](CCCCCCc2ccc3c(n2)NCCC3)CC(=O)O)cn1,inactive,
CCCCCCCC/C=C\CCCCCCCC(=O)OC[C@@H](O)[C@H]1OC[C@H](O)[C@H]1O,inactive,
CCc1ccc(O)c(C(C)(C)C)c1,inactive,
CC(C)C(=O)Nc1ccc([N+](=O)[O-])c(C(F)(F)F)c1,,30.8 µM (active)
CCCCC(CC)C(=O)OCCOCCOCCOC(=O)C(CC)CCCC (stereo not drawn),inactive,
Cn1c(=O)c2[nH]cnc2n(C)c1=O,inactive,
OCc1ccccc1,inactive,
CCCc1ccccc1,inactive,
OC(CCl)CCl,inactive,
COc1cc2c(c(OC)c1OC)-c1ccc(OC)c(=O)cc1[C@@H](NC(C)=O)CC2,inactive,
COc1cc(C(C)C)c2c(c1)S(=O)(=O)N(COc1cc(=O)n3cccc(OCCN4CCCCC4)c3n1)C2=O,inactive,
c1ccc2cc3ccccc3cc2c1,inactive,
COCc1nnc(-c2ccc[n+]([O-])c2)n1-c1c(Cl)c(Cl)cc2[nH]c(=O)c(=O)[nH]c12,,30 µM (active)
CCCCCCCC1CCC(=O)O1 (stereo not drawn),inactive,
c1ccc(C(O[C@@H]2CCCN(CCc3ccc4c(c3)OCO4)C2)c2ccccc2)cc1,,4.15 µM (active)
O=S(=O)(O)c1ccc(N=Nc2c(O)ccc3cc(S(=O)(=O)O)ccc23)cc1,inactive,
CC[C@H](C)C(=O)O[C@H]1C[C@H](O)C=C2C=C[C@H](C)[C@H](CC[C@@H](O)C[C@@H](O)CC(=O)O)[C@H]21,inactive,
C=CCc1cc(S(=O)(=O)c2ccc(O)c(CC=C)c2)ccc1O,inactive,

# Source: PubChem BioAssay (EPA / NIEHS)
